By AC50 is commonly meant the concentration giving half of the maximal activity seen.

60 compounds from PubChem BioAssay AID1851 (National Center for Advancing Translational Sciences (NCATS), 2009) can be followed below.

Molecules are shown by their SMILES. Values joined by “and” are separate entries in the source; they are usually repeats but may differ in a detail not shown here. Identical values can stand only once. Screen size: about 16,000 compounds; about 5,700 (36%) were called active. About 24% were inconclusive and are not listed. Some of the results follow. A number with no mark means an inactive call. Calls follow the shape of the dose curve; as a rule, active = well fitted curve in the direction sought with a large enough effect; inconclusive = small, poorly fitted or top-dose-only effect, or effect the other way; inactive = no such curve, though single readings can be large or run the other way.
% is scaled to controls: 0 for no effect and ±100 for the full control effect.

This assay deals with Cytochrome P450 1A2 (Homo sapiens) (UniProt P05177). The experiment in a line: Cytochrome panel assay with activity outcomes. Particulars: recombinant CYP, pro-luciferin dealkylation, luminescence, p450-cyp1a2; series mostly up to 57.1 µM; activity, negative = inhibition: at the top concentration.
Cytochrome P450 1A2 (Homo sapiens), sequence (P05177 whole entry, looked up): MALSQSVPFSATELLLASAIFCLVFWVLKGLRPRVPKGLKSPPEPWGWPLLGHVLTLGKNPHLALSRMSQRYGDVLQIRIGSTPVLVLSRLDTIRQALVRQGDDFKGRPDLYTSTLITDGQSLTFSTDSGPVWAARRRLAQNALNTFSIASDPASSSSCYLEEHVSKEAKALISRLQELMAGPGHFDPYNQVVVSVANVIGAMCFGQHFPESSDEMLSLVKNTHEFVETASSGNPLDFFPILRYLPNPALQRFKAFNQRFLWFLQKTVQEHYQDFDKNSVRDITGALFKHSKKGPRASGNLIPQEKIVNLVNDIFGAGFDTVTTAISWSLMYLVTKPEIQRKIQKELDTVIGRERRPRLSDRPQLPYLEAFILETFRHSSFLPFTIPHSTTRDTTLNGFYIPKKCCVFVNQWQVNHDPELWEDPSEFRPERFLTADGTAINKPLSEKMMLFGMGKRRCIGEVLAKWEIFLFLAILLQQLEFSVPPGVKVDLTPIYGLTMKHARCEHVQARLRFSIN
Turning to `CN(C(=S)NC(=O)c1ccccc1Br)C1CCCCC1`, the AC50 is 14.1 µM (active).
Still for that read-out and setting: in the case of `C=CCc1cc(C=O)cc(OC)c1OCc1ccc(Cl)cc1` it was 1.12 µM (active).
In the case of `O=C(Nc1nnc(C2CC2)s1)c1ccc(S(=O)(=O)c2ccccc2)cc1`, the “activity, negative = inhibition” value is -13.1%.
Consider `N#CCCn1c(=O)c(CCc2ccccc2)nc2cnc(Nc3ccccc3)nc21`, for which the “activity, negative = inhibition” value is -7.24%.
Still for that read-out and setting: next, `Cc1[nH]n(-c2ccc(S(=O)(=O)O)cc2)c(=O)c1N=Nc1ccccc1`: -10.5% [at 11.4 µM]; `NCc1nnn(Cc2ccccc2)c1N`: 2.27% [at 11.4 µM].
Consider `CON1C(=O)C(=O)N(OC)C2CCCCC21` (stereo not given), for which the “activity, negative = inhibition” value is 14%.
For `O=C(O)c1cccnc1`, the activity, negative = inhibition was -3.39% [at 25.6 µM].
As for `CCN(CC)CCn1c(=S)[nH]c2cc3c(cc2c1=O)OCO3`, the AC50 is 15.8 µM (active).
Consider `O=C(O)CCSCc1ccccc1`, for which the activity, negative = inhibition is -20.7% [at 11.4 µM].
The same measure, in the same setting: in the case of `O=C(Nc1ccc2c(c1)nc1n2CCN(C2CCCCC2)C1)NC1CCCCC1` it was -13.4%.
On to `COc1ccc(/C=N/NC(=S)NC2CCS(=O)(=O)C2)cc1OC` (stereo not given), for which the AC50 is 6.31 µM (active).
The same measure, in the same setting: next, `COC(=O)N[C@H](c1ccccc1)[C@@]1(C)C[C@@H]1[C@@H](C)C(=O)Nc1ccc2ccccc2c1`: 12.6 µM (active); `CC(C)Oc1ccc2ccccc2c1C=O`: 1.12 µM (active).
With `O=C(O)C[n+]1ccccc1`, the activity, negative = inhibition is -7.86% [at 11.4 µM].
As to `CC(C)=CCC/C(C)=C/CO/N=C1/C[C@@H](O)[C@@H](O)[C@@H]2[C@@H]3C(=O)N(C(C)(C)C)C(=O)[C@H]3CC[C@@H]12`, the activity, negative = inhibition was -0.662% [at 11.4 µM].
`COc1ccc(/C=C/C(=O)Nc2nc(C)cc(C)n2)cc1OC`: the AC50 was 5.01 µM (active).
Still for that read-out and setting: in the case of `Cc1ccc(N2C(=O)C(Cl)=C(NCc3ccccc3)C2=O)c(C)c1` it was 11.2 µM (active).
Regarding `CC(=O)N1c2ccc(S(=O)(=O)CCC(=O)O)cc2CC1C` (stereo not given), the “activity, negative = inhibition” value is 3.83%.
Regarding `Cc1onc(-c2ccccc2)c1C(=O)NC(CC(=O)O)c1ccc(OC(C)C)cc1` (stereo not given), the “activity, negative = inhibition” value is -19.1%.
Regarding `Cc1ccc(S(=O)(=O)N2CCC(C(=O)NCc3cccnc3)CC2)cc1`, the “activity, negative = inhibition” value was -1.53%.
`COc1cccc(Cn2c(=O)c(-c3cccs3)nc3cncnc32)c1`: the AC50 was 5.01 µM (active).
Same read-out and setting: in the case of `COc1ccc2[nH]cc(CCNc3cc(-c4ccc(C(=O)N(C)C)cc4)ncn3)c2c1` it was 20 µM (active).
Turning to `C#CCOCCCC(=O)O`, the “activity, negative = inhibition” value is -1.25% [at 11.4 µM].
Regarding `[O-][n+]1c(CN2CCCCC2)nc2cccc3c2c1-c1ccccc1-3`, the AC50 is 1.58 µM (active).
On the same count and under the same terms, next, `Cc1cnc(CNc2ncncc2-c2ccoc2)cn1`: 12.6 µM (active).
As to `O=C(Cn1c(-c2cscn2)nc2ccccc21)Nc1cc(F)ccc1F`, the AC50 is 2.51 µM (active).
On to `CCOc1ccc(N(CC(=O)NCc2ccc(OC)cc2)S(=O)(=O)c2c(C)noc2C)cc1`, for which the “activity, negative = inhibition” value is -6.85%.
Take `CCS(=O)(=O)c1ccc2c(c1)N(S(C)(=O)=O)CC(C(=O)NCCOC)O2` (stereo not given): the “activity, negative = inhibition” value is 2.25%.
Consider `C[C@@](O)(CNS(=O)(=O)c1ccccc1)c1ccccc1`, for which the “activity, negative = inhibition” value is -17.4% [at 11.4 µM].
On to `Cc1cc(C(=O)NNCc2ccccc2)no1`, for which the AC50 is 12.6 µM (active).
For `CC1=C(CC(=O)O)c2cc(F)ccc2/C1=C\c1ccc(S(C)=O)cc1` (stereo not given), the half-maximal activity concentration (AC50) was 3.98 µM (active) and 12.6 µM (active).
As for `COC(=O)CSc1ccc2nnc(-c3ccc(F)cc3)n2n1`, the AC50 was 1.58 µM (active).
As to `Cc1ccc(N2CC(C(=O)Nc3cc(C)on3)CC2=O)cc1` (stereo not given), the “activity, negative = inhibition” value was -15.9%.
Consider `CCOC(=O)c1c(C)nc2c(c1-c1ccccc1)C(=O)CC(C)(C)C2`, for which the AC50 is 14.1 µM (active).
For `C[N+]1(C)CCc2cc(O)c(O)cc2[C@H]1Cc1ccc(O)c(O)c1`, the activity, negative = inhibition was -12.1% [at 2.29 µM].
On to `COc1ccc(NC(=O)c2cc(S(=O)(=O)N3CCS(=O)(=O)CC3)ccc2Cl)cc1`, for which the “activity, negative = inhibition” value is 6.23%.
In the case of `CCCCN=C1N/C(=C\c2ccco2)C(=O)N1c1ccccc1`, the AC50 was 2 µM (active).
Still for that read-out and setting: in the case of `COC(=O)c1cc2c(ccn2-c2ccc(F)cc2)n1C(C)C` it was 1 µM (active).
In the case of `Cc1ccc(NC(=O)C2CC(=O)n3c(nc4ccccc43)N2)cc1` (stereo not given), the “activity, negative = inhibition” value was -8.21%.
For `O=C(c1cccc(F)c1)N1CCC2(CCCN(Cc3ccccc3)C2)CC1`, the “activity, negative = inhibition” value was 10.3%.
On to `CCCC1CCC(c2ccc(C(N)=O)cc2)CC1` (stereo not given), for which the “activity, negative = inhibition” value is 8.51%.
Regarding `S=C(NCc1ccco1)N1CCN(Cc2ccco2)CC1`, the “activity, negative = inhibition” value is -25.8%.
For `O=[N+]([O-])c1ccc(/C=N/N/C(=N/c2ccccn2)c2ccccn2)cc1`, the AC50 is 12.6 µM (active).
For the compound `CCn1c(SCc2cccc(C)c2)nnc1-c1ccccc1`, the half-maximal activity concentration (AC50) was 3.55 µM (active).
As to `C[C@@H](c1ccccc1)N1C(=O)[C@@H]2[C@H]3C(=CC[C@H]2C1=O)C(=O)[C@H]1O[C@H]1[C@H]3O`, the activity, negative = inhibition is -2.35% [at 11.4 µM].
As for `Cc1ccc(CNC(=O)Cn2c(=O)oc3ccccc32)o1`, the AC50 was 12.6 µM (active).
Turning to `O=C(O)c1c(-c2c3ccc(=O)cc-3oc3cc(O)ccc23)cc2ccccc2c1-c1ccccc1`, the activity, negative = inhibition was -17.6% [at 2.29 µM].
The same measure, in the same setting: next, `Cc1ccc(C(=O)CNc2nc3c(c(=O)[nH]c(=O)n3C)n2Cc2ccccc2)cc1`: -22.2%.
On to `Cn1ncc2c(NCCc3ccccc3)nc(Cl)nc21`, for which the AC50 was 2.51 µM (active).
On to `COc1cc(C)ccc1OCCCOc1ccccc1Cl`, for which the AC50 was 2.51 µM (active).
For the compound `COc1ccccc1CN1CCC2(CC1)CCN(S(C)(=O)=O)CC2`, the “activity, negative = inhibition” value was 17.5%.
As to `O=C(COC(=O)c1cccnc1Cl)c1ccccc1`, the concentration at half-maximal activity (AC50) was 11.2 µM (active).
Turning to `CCCC[C@@H]1C[C@H]1C(NC(=O)c1ccco1)c1ccccc1` (stereo not given in full), the AC50 is 2 µM (active).
Take `CCNS(=O)(=O)c1ccc(NC(=O)c2cc(C(F)(F)F)nn2C)cc1`: the “activity, negative = inhibition” value was -22.7%.
Same read-out and setting: in the case of `N#Cc1ccc(CN2CCC3(CC2)CCN(C(=O)c2cc(C(F)(F)F)cc(C(F)(F)F)c2)CC3)cc1` it was -8.67%.
`CS(=O)(=O)Nc1cccc(-c2ccc3ncnc(NCc4cccs4)c3c2)c1`: the AC50 is 0.0794 µM (active).
Still for that read-out and setting: next, `COc1ccc(S(=O)(=O)N2CC3CCCN3c3ccc(C(F)(F)F)cc32)cc1` (stereo not given): 12.6 µM (active).
Take `COc1ccc(O[C@H]2C=C[C@@H](c3ccccc3)O[C@H]2CO/N=C(/C)CCC(=O)OC[C@@H]2O[C@H](c3ccccc3)C=C[C@@H]2Oc2ccc(OC)cc2)cc1`: the activity, negative = inhibition was -1.91% [at 11.4 µM].
For `Cc1ccccc1NC1=NC(=S)N(c2ccccc2)C12CCOC(C)(C)C2` (stereo not given), the “activity, negative = inhibition” value was 10.8%.
